The values that follow come from the supplement of paper PMC6135742.

Where a name gives a salt, the structure may show the parent alone. Over roughly 2,600 compounds, “MBP+ mature oligodendrocyte number relative to DMSO vehicle control” has its median near -0.34; the highest 2% begin near 13. The sample as a whole holds a higher share of the highest values than the screen did.

The assay concerns jimpy (Plp1 jimpy) mouse iPSC-derived oligodendrocyte progenitor cells. In words: MBP+ mature oligodendrocyte number relative to DMSO vehicle control (SDs above negative control mean); higher = more surviving jimpy oligodendrocytes (rescue). The conditions noted are these: 10 µM; 3 days. How it is done:
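Primary phenotypic screen of >3,000 bioactive compounds (Selleck L1700 and Sigma LO1280 libraries) at a single dose of 10 µM. Compounds were added to jimpy (Plp1 mutant) mouse iPSC-derived OPCs at the start of thyroid hormone-induced oligodendrocyte differentiation, one well per compound in 384-well plates. After 3 days cells were stained for MBP, Sox10 and DAPI and imaged with an Operetta system. MBP+ oligodendrocyte number and total cell number were expressed as the number of SDs above the mean of the DMSO negative control on the same plate (n=16 control wells per plate). Hits were defined as >=4 SD for oligodendrocytes and >=2 SD for total cells.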
Turning to `OC1CCCCC1N1CCC(c2ccccc2)CC1` (racemic) [(±)-Vesamicol hydrochloride], the “MBP+ mature oligodendrocyte number” value came to 15.7.

As to `Cc1ccc2c(c1)C1(CCN(CCc3nc(-c4ccccc4)oc3C)CC1)OC(=O)N2`, the “MBP+ mature oligodendrocyte number” value was -2.6.

In the case of `N[C@]1(C(=O)O)CC[C@H](C(=O)O)C1` (racemic) [trans-(±)-ACPD], the “MBP+ mature oligodendrocyte number” value worked out at 0.981.

Regarding `CN1CC[C@@]2(C)c3cc(O)ccc3N(C)C12` (single isomer, unassigned; (-)) [(-)-Eseroline fumarate], the “MBP+ mature oligodendrocyte number” value is -1.28.

As to `COc1ccc2c(c1OC)C(=O)OC2C1c2cc3c(cc2CCN1C)OCO3` (single isomer, unassigned; (+)) [(+)-Hydrastine], the “MBP+ mature oligodendrocyte number” value was found to be 1.13.

As to `NC(=O)c1ccc(OCC(O)CN2CC=C(c3ccc(F)cc3)CC2)cc1` (stereo not given), the “MBP+ mature oligodendrocyte number” value came out at 13.9.

`CC(C)Oc1cccnc1N(C)C1CCN(Cc2ccccc2)CC1`: the “MBP+ mature oligodendrocyte number” value is 19.1.

For `CN1CC[C@]2(CCN3CCc4c(oc5ccccc45)[C@@H]3C2)N(C)C1=O`, the “MBP+ mature oligodendrocyte number” value came out at 1.72.

As to `CC(=O)OCC1=C(C(=O)[O-])N2C(=O)[C@@H](NC(=O)CCC[C@@H](N)C(=O)[O-])[C@H]2SC1.[Zn+2]` [Cephalosporin C zinc salt], the “MBP+ mature oligodendrocyte number” value was -0.943.

For the molecule `CCCC[N+]1(C)[C@@H]2C[C@@H](OC(=O)[C@H](CO)c3ccccc3)C[C@H]1[C@@H]1O[C@@H]12` (single isomer, unassigned; (-)) [(-)-Scopolamine,n-Butyl-, bromide], the “MBP+ mature oligodendrocyte number” value is -0.925.

Turning to `CCS(=O)(=O)Nc1cccc(C(=C2CCCCC2)c2cnc[nH]2)c1`, the “MBP+ mature oligodendrocyte number” value is 2.51.

Consider `C[N+]1(C)[C@@H]2CC(OC(=O)[C@H](CO)c3ccccc3)C[C@H]1[C@@H]1O[C@@H]12` (single isomer, unassigned; (-)) [(-)-Scopolamine methyl nitrate], for which the “MBP+ mature oligodendrocyte number” value was 0.539.

`CO[C@H]1CC[C@@H](O[C@H]2C[C@H]([C@]3(C)CC[C@]4(C[C@H](O)[C@@H](C)[C@@H]([C@@H](C)/C=C(\C)C(=O)[C@H](C)C[C@H](C)C(=O)O)O4)O3)O[C@]3(O[C@@H]([C@H]4O[C@@](O)(CO)[C@H](C)C[C@@H]4C)C[C@@H]3C)[C@@H]2C)O[C@@H]1C` [Nanchangmycin]: the “MBP+ mature oligodendrocyte number” value was below -6.7.

For the molecule `CC(N)Cc1cccc(C(F)(F)F)c1` (single isomer, unassigned; (+)) [(+)-Norfenfluramine hydrochloride], the “MBP+ mature oligodendrocyte number” value was determined as 0.753.

`COc1ccc2[nH]c3c(c2c1)CCNC3` [6-Methoxy-1,2,3,4-tetrahydro-9H-pyrido[3,4b] indole]: the “MBP+ mature oligodendrocyte number” value is -0.315.
